The entries come from a sample that favours hits as a whole.
Shiga toxin inh = inhibitors of Shiga toxin in Vero cells; Vero cells, Shiga toxin protein synthesis inhibition reporter; inhibition, % at 38.7 µM; AID 2315; 290,000 compounds, 9.2% hits; in the data active = inhibition mostly above about 28%, no sharp cut-off; inactive = mostly below about 43%; also: 0% is about no effect
LmPK inhibitor = LmPK (Leishmania mexicana) enzyme inhibition. Potency, µM (highest dose often 57.5 µM), for the others: at the highest dose activity change, negative = inhibition, most hits filed as inhibitors. 290,000 compounds, 0.37% hits. purified LmPK, Kinase-Glo ATP luminescence, 1 h. Q27686; also: potency is read from the fitted curve at half-maximal effect; % is scaled to controls: 0 for no effect and ±100 for the full control effect
Target sequence (Q27686 whole entry, looked up): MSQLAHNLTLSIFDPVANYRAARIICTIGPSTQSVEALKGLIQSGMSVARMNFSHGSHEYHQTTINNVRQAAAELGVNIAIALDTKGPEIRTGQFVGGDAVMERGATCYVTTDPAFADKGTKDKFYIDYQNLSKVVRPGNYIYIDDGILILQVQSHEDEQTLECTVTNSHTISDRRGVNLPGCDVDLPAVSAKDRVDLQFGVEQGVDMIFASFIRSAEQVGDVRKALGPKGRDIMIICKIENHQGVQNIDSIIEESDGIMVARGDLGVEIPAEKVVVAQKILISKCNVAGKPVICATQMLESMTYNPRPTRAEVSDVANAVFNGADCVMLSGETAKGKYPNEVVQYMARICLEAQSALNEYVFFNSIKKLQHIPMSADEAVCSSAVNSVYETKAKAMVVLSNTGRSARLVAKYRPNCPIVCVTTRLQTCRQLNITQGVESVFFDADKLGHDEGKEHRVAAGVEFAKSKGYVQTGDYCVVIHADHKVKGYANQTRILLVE
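Kinase-Glo luminescence read after 1 h RT reaction of 0.1 nM LmPK with 0.5 mM PEP and 0.1 mM ADP. Activity scaled between uninhibited and enzyme-free controls.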
RE007 growth inh = less growth of the S. pombe RE007 Vpr strain | S. pombe RE007 Vpr strain, BacTiter-Glo ATP luminescence, 24 h | AID 651644 | 360,000 compounds, 0.21% hits | Potency, µM (doses to about 92.2 µM), inactives show top-dose activity change, negative = less growth, actives largely listed as inhibitors; active = well fitted falling curve with a large enough effect; inconclusive = small, poorly fitted or top-dose-only effect; inactive = no such curve, though single readings can be large or run the other way; also: potency is read from the fitted curve at half-maximal effect; % is scaled to controls: 0 for no effect and ±100 for the full control effect; nearly all actives have a fitted effect of over 50% in size
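Fission yeast RE007 carrying one integrated HIV-1 vpr copy, seeded at OD 0.01 in PMG+AL medium with 23 nL pinned compound. Grown 24 h at 30 degrees; viability read by BacTiter-Glo luminescence after 5 min.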
Giardia FBPA inh = inhibitors of Giardia lamblia fructose-1,6-bisphosphate aldolase | purified Giardia FBPA | Potency, µM (top dose mostly 59.6 µM), inactives show at the highest dose activity, negative = inhibition, hits mostly inhibitors | 290,000 compounds, 0.71% hits | AID 2451; also: potency is read from the fitted curve at half-maximal effect; % is scaled to controls: 0 for no effect and ±100 for the full control effect; nearly all actives have a fitted effect of over 55% in size
Target sequence (A8B2U2 whole entry, looked up): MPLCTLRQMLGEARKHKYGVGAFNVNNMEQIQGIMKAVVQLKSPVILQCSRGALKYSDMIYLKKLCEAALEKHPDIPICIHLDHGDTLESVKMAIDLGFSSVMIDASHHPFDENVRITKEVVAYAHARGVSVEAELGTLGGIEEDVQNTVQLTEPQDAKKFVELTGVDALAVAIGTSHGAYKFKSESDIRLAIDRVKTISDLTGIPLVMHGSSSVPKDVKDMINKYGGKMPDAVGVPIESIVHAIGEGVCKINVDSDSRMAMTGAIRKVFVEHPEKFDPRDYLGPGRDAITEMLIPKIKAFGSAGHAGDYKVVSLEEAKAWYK
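Giardia FBPA (40 nM reagent) was preincubated 10 min at RT with compound (up to 57.5 uM final), then substrate plus GAPDH/TPI/NAD/arsenate coupling system with diaphorase/resazurin was added; resorufin fluorescence (525/598 nm) was read after 20 min.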
Cycloheximide cs = counter-screen for Shiga toxin inhibitors: cycloheximide protein synthesis inhibition; 300,000 compounds, 12% hits; max response, %; AID 2314; cell reporter, cycloheximide protein synthesis inhibition counterscreen; in the data active = max response mostly above about 13%, no sharp cut-off; inactive = mostly below about 14%; also: read at 38.3 µM for the half of the compounds with a filed dose; 0% is about no effect
TbPYK inhibitor = inhibitors of Trypanosoma brucei pyruvate kinase; Q57TT1; TbPYK enzyme, Kinase-Glo Plus ATP luminescence, 45 min; Potency, µM (titrated, usually from 76.8 µM), for inactives: at the highest dose activity, negative = inhibition, usual class: inhibitors; 410,000 compounds, 0.12% hits; AID 624173; also: potency is read from the fitted curve at half-maximal effect; % is scaled to controls: 0 for no effect and ±100 for the full control effect; nearly all actives have a fitted effect of over 50% in size
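ADP (130 uM final) triggers the TbPYK reaction after compound addition; incubation is 45 min at room temperature. Kinase-Glo Plus is then added and luminescence imaged. Normalized data are fitted to concentration-effect curves.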
The depositor's hits bear a star; i = inactive; ? = inconclusive; / = not tested or not shown; + = active, no number. Unless noted, calls follow the shape of the dose curve; as a rule, active = well fitted curve in the direction sought with a large enough effect; inconclusive = small, poorly fitted or top-dose-only effect, or another doubt; inactive = no such curve, though single readings can be large; an effect the other way counts as inactive or inconclusive.

SMILES | Shiga toxin inh | LmPK inhibitor | RE007 growth inh | Giardia FBPA inh | Cycloheximide cs | TbPYK inhibitor
Clc1ccccc1Cn1nc(-c2ccccc2)nc1-c1ccccc1 | 12.9 | -4.1% | -5.7% | 2.0% | 17.5* | -4.6%
Cc1ccc(C(=O)N/C(=C\c2ccc3c(c2)OCO3)C(=O)Nc2ccc(C(=O)O)cc2)cc1 | 39.0* | 3.2% | 0.1% | 9.1% | 13.7 | 2.6%
Oc1c(Cl)cccc1C=Nc1cc(C(F)(F)F)ccc1N1CCCC1 | 11.1 | -8.5% | 3.6% | -23.2% | 1.7 | -30.9%
O=C(NCc1cccs1)c1ccncc1 | 15.9 | 2.5% | 6.6% | 6.4% | -0.7 | -3.5%
CC(=O)c1ccc(NC(=O)CSc2ccc(-c3sc(C)nc3C)nn2)cc1 | 18.2 | -2.6% | -20.4% | / | 12.9* | -12.3%
CN1CCN(C(=S)C(=O)Nc2ccc(Br)cc2)CC1 | 1.3 | 0.8% | 5.8% | 5µM* | -2.6 | ?
O=C(NNC(=O)c1ccccc1O)c1cccc(Br)c1 | 51.4* | 4.8% | -3.1% | -8.1% | 25.4* | -0.6%
Cc1ccc2cccc(NC(=O)c3ccc(C#N)cc3F)c2n1 | / | / | / | / | / | 2.0%
Cc1csc(NC(=O)c2ccc3ccccc3n2)n1 | 98.1* | -9.7% | -26.9% | -8.4% | 42.1* | 4.3%
COc1cccc(CN(C)CCCn2cnc3c(SC)ncnc32)c1 | / | / | -0.3% | / | / | -9.8%
COc1cc2c(cc1NC(=O)CSc1nccn1C)oc1ccccc12 | 68.2* | 2.6% | -25.6% | -13.4% | 43.3* | 1.4%
O=C(CN=C1NC(=O)C(c2ccccc2)(c2ccccc2)N1)NCc1ccc(F)cc1 | 17.6 | -2.0% | -3.7% | -4.6% | 13.2 | 4.9%
CN(CC(=O)Nc1cccc(S(=O)(=O)N(C)c2ccccc2)c1)Cc1cccs1 | / | / | 1.2% | / | / | 6.2%
Cc1noc(C)c1-c1ccc2ncnc(NCc3ccc(C(F)(F)F)cc3)c2c1 | 14.6 | / | / | -3.3% | -1.0 | /
COc1ccc(Oc2ncc3nc(CCc4ccccc4)c(=O)n(C[C@H]4CCCO4)c3n2)cc1 | / | / | / | 6.4% | / | /
CN(C)/C=C/C(=O)c1ccc(Cl)s1 | 35.1 | -4.1% | 3.2% | 7.1% | 16.0* | 0.3%
COc1ccc(C2=C/C(=C\c3cccc(OC(C)=O)c3)C(=O)O2)cc1 | 33.8 | 1.0% | -2.3% | -0.1% | 23.9* | -5.5%
CC1(C(=O)Nc2cnc3ccccc3c2)CCN1C(=O)CC(c1ccccc1)c1ccccc1 (stereo unspecified) | / | / | 2.2% | / | / | -15.7%
CCCn1c(SCC(=O)Nc2ccc3c(c2)CCC3)n[nH]c1=O | 2.9 | -1.0% | 11.4% | -1.9% | 8.0 | -3.3%
COc1cc(OC)c(NC(=O)Cn2cnc3c(nc4n3CCCCC4)c2=O)cc1Cl | / | / | / | / | / | -6.2%
CCN(CC(=O)Nc1sc2c(c1C#N)CCC(C)C2)CC(=O)NC1CCS(=O)(=O)C1 (stereo unspecified) | 42.0* | 1.0% | 5.7% | -11.9% | 19.0* | -16.3%
O=C(Nc1ccccc1F)Nc1cccnc1Cl | / | / | -9.1% | / | / | -2.4%
O=[N+]([O-])c1ccc(C2Oc3ccccc3C3CC(c4ccccc4)=NN32)s1 (stereo unspecified) | 113.5* | -1.7% | / | -26.1% | 60.6* | /
COc1ccc(NC2CCCN(C(=O)CCc3ccncc3)C2)cc1OC (stereo unspecified) | -11.8 | 4.8% | 8.8% | ? | 45.0* | 39.7%
CCN(Cc1nc2cc(Cl)ccc2c(=O)[nH]1)C(=O)CN1C(=O)NC2(CCCCC2C)C1=O (stereo unspecified) | / | / | -0.5% | / | / | 2.6%
SMILES | Shiga toxin inh | LmPK inhibitor | RE007 growth inh | Giardia FBPA inh | Cycloheximide cs | TbPYK inhibitor
C=CCn1c(C)cc(-c2csc(NCC)n2)c1C | 89.3* | -3.0% | -32.7% | ? | 43.2* | 1.7%
O=C(Nc1ccc(Cl)cc1C(F)(F)F)c1ccccc1 | 14.9 | -2.9% | 8.7% | 6.5% | 15.8* | 5.6%
CN(C)c1ncnc2ccc(-c3cccc(NS(C)(=O)=O)c3)cc12 | / | / | / | -4.9% | / | /
COc1ccc(N=Nc2nc3cc(Br)c(Br)cc3n2C)c(OC)c1 | 34.7* | 22.3% | 15.2% | ? | 33.7* | -11.7%
COCc1nc2sc3c(c2c(=O)[nH]1)CCCC3 | 22.5 | -3.2% | ? | -1.9% | 16.6* | 2.5%
Cc1ccc(O)c(-c2cc(-c3ccccc3C)[nH]n2)c1 | 32.5* | 5.3% | ? | -7.5% | -1.6 | -1.3%
CCOC(=O)Cn1ccc(NC(=O)c2ccc3c(c2)OCO3)n1 | -10.0 | -4.6% | -5.9% | 7.6% | 30.6* | 3.0%
Cc1cc(C)n(CC(=O)NC2CCCc3c2cnn3-c2ccc(C)c(C)c2)n1 (stereo unspecified) | 54.4* | 3.6% | -1.5% | 5.9% | 38.1* | -8.0%
COc1ccc(NC(=O)c2cccs2)cc1O | 69.9* | -13.4% | 0.9% | -2.3% | 57.9* | -8.1%
Cc1ccc(C(=O)CCC(=O)Nc2ccccc2F)cc1 | 39.1 | -4.1% | -17.6% | 3.0% | 32.5* | 1.7%
CCN1C(=O)/C(=C\N2CCCc3ccccc32)SC1=S | 40.5 | 4.3% | 12.9% | -12.1% | -2.9 | 1.9%
COc1cc(Cl)c(C)cc1NC(=O)CSc1cc(-c2ccccc2)nc(C)n1 | / | / | / | / | / | 5.8%
CCOC(=O)C1=CCC(c2cc3ccccc3[nH]2)NC1 (stereo unspecified) | / | / | -14.2% | / | / | /
Cc1ccc(CNC(=O)CN2C(=O)COc3ccc(S(=O)(=O)N4CCC(C)CC4)cc32)cc1 | / | / | / | / | / | -2.7%
Cc1ccc(C)c(NC(=O)c2cc(-c3ccccc3O)n[nH]2)c1 | 58.6* | 3.1% | 7.0% | 10.4% | 28.9* | 1.3%
O=C(COc1ccc(Cl)cc1Br)NC1CC1 | / | / | -22.3% | / | / | -18.1%
COC(=O)C(C)n1cnc2c(nnn2-c2ccc(C)cc2)c1=O (stereo unspecified) | 19.1* | -6.6% | 19.9% | 12.8% | 13.4* | 1.1%
COC(=O)/C(=C(O)\C=C\c1ccccc1[N+](=O)[O-])c1nc2ccccc2[nH]1 | 12.6 | 15.8% | 4.4% | 12.2% | -2.4 | -6.4%
Cc1cc(O)c(CN(C)C)c2c1C(=O)/C(=C/c1ccco1)O2 | -9.1 | -1.0% | 1.1% | -6.3% | -1.8 | -17.3%
O=C(c1ncc[nH]1)c1cccs1 | 23.7 | 8.0% | 8.3% | -7.2% | 28.8* | -4.8%
CSc1ccccc1NC(=O)C1=CC(c2cccs2)=NS(=O)(=O)N1C | 15.3* | 12.1% | 8.8% | -9.8% | 4.2 | -14.3%
CCCCn1c(SCc2nc3ccccc3s2)nc2ccccc2c1=O | -9.5 | -1.1% | 4.0% | 1.0% | -2.7 | 1.7%
Cc1nc(S(=O)(=O)Nc2ccc3c(c2)OCCO3)cn1C | 15.3 | 0.5% | 3.2% | -0.2% | -0.8 | -21.7%

Bioassay records deposited in PubChem BioAssay by National Center for Advancing Translational Sciences (NCATS).
